The record followed here is publication PMC7862700, “An all-to-all approach to the identification of sequence-specific readers for epigenetic DNA modifications on cytosine”.

Holding throughout (experiment): DAPPL (digital affinity profiling via proximity ligation, sequencing); 10 mM Tris-HCl pH 7.5, 50 mM NaCl, 1 mM DTT, 4% glycerol, room temperature, 30 min; GST-TFs on glutathione beads, 16-mer random dsDNA library, 0.1% formaldehyde crosslink after washing; high values mean tight binding
Test [1] has as its target T1, FEV (Homo sapiens, UniProt Q99581 1-238).
T1 sequence: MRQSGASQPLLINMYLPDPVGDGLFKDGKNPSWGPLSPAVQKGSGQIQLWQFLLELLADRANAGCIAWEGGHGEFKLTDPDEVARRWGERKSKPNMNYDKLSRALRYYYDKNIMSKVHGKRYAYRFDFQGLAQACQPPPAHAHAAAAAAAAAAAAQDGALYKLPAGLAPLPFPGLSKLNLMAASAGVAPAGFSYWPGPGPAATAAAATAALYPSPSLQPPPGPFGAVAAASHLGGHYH
The following applies: protein: recombinant; tags: N-terminal GST; dsDNA, one strand shown. The method in brief: (§1)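 Human transcription factors were made in yeast as GST fusions, captured on glutathione beads and barcoded with DNA. With a tag-only sample included, the pool was incubated with 200 nmole of a random double-stranded 16-mer DNA library in Tris/NaCl/DTT/glycerol buffer at room temperature for 30 min, then crosslinked with 0.1% formaldehyde after washing, ligated by proximity, amplified and sequenced. For binding signal, each hexamer's read frequency for a factor is divided by its frequency for the tag-only sample.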

Test [2] concerns the target ETV5 (Homo sapiens, UniProt P41161 1-510). The settings on record: protein: recombinant; tags: N-terminal GST; dsDNA, one strand shown. The method in brief:
as §1

Test [3] addresses HSF1 (Homo sapiens, UniProt Q00613 1-529). The following applies: protein: recombinant; tags: N-terminal GST; chain copies: 3; dsDNA, one strand shown. The method in brief:
as §1

In test [4] the target is T2, SPIC (Homo sapiens, UniProt Q8N5J4 1-248).
T2 sequence: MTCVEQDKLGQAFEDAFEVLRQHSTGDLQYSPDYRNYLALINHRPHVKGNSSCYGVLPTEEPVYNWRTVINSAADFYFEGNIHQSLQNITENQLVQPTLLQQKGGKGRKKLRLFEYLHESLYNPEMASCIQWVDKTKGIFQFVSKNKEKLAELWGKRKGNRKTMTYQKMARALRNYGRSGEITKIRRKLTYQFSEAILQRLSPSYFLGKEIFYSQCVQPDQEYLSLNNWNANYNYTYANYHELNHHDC
The settings on record: protein: recombinant; tags: N-terminal GST; dsDNA, one strand shown. In a few lines:
as §1

The target in test [5] is ELF4 (Homo sapiens, UniProt Q99607 1-663). The following applies: protein: recombinant; tags: N-terminal GST; dsDNA, one strand shown. The method in brief: as §1
Test [6] concerns the target T3, ELK4 (Homo sapiens, UniProt P28324-2 1-405).
T3 sequence: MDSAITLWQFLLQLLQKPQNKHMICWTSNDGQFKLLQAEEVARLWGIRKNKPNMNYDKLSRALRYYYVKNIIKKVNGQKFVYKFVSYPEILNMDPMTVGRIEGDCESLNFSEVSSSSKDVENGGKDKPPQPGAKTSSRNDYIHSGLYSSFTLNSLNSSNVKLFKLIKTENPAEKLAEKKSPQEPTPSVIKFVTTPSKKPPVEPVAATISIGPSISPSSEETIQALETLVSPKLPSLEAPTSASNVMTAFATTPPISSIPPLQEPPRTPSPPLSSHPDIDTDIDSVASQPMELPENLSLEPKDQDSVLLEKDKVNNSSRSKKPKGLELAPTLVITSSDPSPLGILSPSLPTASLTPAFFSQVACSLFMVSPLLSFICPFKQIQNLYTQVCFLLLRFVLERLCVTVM
The settings on record: protein: recombinant; tags: N-terminal GST; dsDNA, one strand shown. In a few lines: as §1

Test [7] deals with T4, ETV2 (Homo sapiens, UniProt O00321 1-342).
T4 sequence: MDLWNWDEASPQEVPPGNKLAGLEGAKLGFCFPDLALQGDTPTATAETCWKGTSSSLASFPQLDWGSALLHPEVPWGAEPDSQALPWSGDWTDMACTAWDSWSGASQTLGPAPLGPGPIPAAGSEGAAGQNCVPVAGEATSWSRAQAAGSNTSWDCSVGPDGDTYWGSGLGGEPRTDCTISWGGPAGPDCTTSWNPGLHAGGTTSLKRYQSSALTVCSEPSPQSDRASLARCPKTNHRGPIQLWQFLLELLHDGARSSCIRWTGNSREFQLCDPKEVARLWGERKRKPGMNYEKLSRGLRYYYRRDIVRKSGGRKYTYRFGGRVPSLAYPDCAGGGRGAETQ
The settings on record: protein: recombinant; tags: N-terminal GST; dsDNA, one strand shown. In a few lines: as §1

Test [8] addresses T5, ELF3 (Homo sapiens, UniProt P78545 1-371).
T5 sequence: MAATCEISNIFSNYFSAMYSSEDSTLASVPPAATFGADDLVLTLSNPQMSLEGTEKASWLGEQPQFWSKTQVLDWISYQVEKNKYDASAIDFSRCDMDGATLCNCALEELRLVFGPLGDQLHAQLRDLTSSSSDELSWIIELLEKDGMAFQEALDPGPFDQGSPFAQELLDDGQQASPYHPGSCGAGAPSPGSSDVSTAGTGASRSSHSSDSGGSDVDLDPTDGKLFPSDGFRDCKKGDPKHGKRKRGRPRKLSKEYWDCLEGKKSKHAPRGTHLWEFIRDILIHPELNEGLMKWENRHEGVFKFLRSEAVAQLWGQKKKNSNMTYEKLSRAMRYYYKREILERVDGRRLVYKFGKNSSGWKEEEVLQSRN
The following applies: protein: recombinant; tags: N-terminal GST; dsDNA, one strand shown. In a few lines:
as §1

Test [9] has as its target CRX (Homo sapiens, UniProt O43186 1-299). The settings on record: protein: recombinant; tags: N-terminal GST; dsDNA, one strand shown. The method in brief:
as §1

Test [10] addresses ETV1 (Homo sapiens, UniProt P50549 1-477). The settings on record: protein: recombinant; tags: N-terminal GST; dsDNA, one strand shown. In a few lines:
as §1

Test [11] addresses T6, ERF (Homo sapiens, UniProt P50548 1-548).
T6 sequence: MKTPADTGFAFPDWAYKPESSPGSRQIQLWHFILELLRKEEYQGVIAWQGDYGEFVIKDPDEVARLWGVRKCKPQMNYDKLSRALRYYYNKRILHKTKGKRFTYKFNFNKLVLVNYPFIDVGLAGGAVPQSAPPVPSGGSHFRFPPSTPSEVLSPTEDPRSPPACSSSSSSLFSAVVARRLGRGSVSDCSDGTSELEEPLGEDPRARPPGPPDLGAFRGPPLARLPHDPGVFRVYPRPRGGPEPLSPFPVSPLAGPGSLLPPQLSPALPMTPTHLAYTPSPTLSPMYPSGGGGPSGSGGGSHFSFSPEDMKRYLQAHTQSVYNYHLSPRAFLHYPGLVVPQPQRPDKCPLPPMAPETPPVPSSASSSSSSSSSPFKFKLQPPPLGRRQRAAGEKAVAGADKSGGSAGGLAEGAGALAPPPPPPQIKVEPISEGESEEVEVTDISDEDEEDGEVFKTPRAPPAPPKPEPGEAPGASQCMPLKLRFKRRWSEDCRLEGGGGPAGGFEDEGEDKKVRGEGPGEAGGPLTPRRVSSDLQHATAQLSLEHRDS
The following applies: protein: recombinant; tags: N-terminal GST; dsDNA, one strand shown. In a few lines:
as §1

In test [12] the target is T7, ETV3L (Homo sapiens, UniProt Q6ZN32 1-361).
T7 sequence: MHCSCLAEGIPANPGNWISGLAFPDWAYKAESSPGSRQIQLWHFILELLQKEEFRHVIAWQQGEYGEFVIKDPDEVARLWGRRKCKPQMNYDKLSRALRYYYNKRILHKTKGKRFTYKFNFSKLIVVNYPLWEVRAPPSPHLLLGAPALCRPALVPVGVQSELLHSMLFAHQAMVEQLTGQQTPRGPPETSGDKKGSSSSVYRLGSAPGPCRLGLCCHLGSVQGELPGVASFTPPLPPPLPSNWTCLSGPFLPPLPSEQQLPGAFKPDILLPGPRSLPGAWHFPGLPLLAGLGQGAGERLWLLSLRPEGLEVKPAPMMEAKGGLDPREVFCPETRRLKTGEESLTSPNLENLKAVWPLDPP
The following applies: protein: recombinant; tags: N-terminal GST; dsDNA, one strand shown. The method in brief: as §1

Test [13] addresses T8, ETS2 (Homo sapiens, UniProt P15036 1-469).
T8 sequence: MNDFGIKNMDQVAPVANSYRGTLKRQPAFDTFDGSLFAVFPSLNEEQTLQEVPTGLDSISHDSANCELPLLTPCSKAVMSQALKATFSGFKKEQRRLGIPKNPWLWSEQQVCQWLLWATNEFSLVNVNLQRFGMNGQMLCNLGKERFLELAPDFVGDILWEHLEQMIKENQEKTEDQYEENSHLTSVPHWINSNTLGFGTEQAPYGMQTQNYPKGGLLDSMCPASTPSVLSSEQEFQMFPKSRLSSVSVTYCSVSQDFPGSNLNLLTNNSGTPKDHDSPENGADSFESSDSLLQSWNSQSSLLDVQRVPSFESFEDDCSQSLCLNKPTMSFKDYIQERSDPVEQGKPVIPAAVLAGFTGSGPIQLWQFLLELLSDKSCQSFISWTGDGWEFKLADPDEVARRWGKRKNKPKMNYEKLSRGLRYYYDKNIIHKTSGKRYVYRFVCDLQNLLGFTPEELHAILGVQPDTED
The settings on record: protein: recombinant; tags: N-terminal GST; dsDNA, one strand shown. The method in brief: as §1

For test [14], the target named is T9, SPDEF (Homo sapiens, UniProt O95238 1-335).
T9 sequence: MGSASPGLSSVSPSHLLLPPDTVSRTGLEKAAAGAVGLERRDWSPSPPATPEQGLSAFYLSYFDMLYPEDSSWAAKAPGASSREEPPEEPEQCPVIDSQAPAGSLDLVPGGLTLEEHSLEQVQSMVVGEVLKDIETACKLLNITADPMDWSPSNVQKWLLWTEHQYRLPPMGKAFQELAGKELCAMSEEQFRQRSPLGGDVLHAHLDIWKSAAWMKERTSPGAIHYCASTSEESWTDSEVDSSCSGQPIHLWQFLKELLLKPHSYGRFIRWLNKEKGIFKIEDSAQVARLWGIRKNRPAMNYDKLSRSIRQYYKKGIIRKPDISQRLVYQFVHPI
The following applies: protein: recombinant; tags: N-terminal GST; dsDNA, one strand shown. In a few lines: as §1

For test [15], the target named is T10, ETV7 (Homo sapiens, UniProt Q9Y603 1-341).
T10 sequence: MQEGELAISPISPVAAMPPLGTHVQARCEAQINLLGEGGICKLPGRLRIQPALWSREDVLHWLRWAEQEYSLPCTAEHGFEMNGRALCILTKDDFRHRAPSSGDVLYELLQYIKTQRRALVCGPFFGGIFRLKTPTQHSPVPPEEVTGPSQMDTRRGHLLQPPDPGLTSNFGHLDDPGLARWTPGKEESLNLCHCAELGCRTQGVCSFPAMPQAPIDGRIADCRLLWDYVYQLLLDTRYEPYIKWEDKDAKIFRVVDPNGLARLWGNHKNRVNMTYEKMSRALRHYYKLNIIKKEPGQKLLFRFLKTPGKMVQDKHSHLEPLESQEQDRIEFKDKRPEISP
The settings on record: protein: recombinant; tags: N-terminal GST; dsDNA, one strand shown. In a few lines: as §1

The target of test [16] is T11, ELF5 (Homo sapiens, UniProt Q9UKW6-2 1-255).
T11 sequence: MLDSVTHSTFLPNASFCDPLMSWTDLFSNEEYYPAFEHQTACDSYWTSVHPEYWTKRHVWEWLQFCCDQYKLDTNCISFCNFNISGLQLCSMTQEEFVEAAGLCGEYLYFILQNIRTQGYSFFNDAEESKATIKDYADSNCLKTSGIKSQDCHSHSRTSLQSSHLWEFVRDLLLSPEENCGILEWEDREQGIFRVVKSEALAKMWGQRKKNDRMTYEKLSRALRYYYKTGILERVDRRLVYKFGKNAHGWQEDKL
The following applies: protein: recombinant; tags: N-terminal GST; dsDNA, one strand shown. In a few lines:
as §1

The target of test [17] is T12, ETV3 (Homo sapiens, UniProt P41162-2 1-143).
T12 sequence: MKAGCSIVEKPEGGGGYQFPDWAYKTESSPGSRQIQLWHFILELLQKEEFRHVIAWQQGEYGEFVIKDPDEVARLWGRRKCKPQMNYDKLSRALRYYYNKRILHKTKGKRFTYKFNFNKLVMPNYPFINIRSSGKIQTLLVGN
The following applies: protein: recombinant; tags: N-terminal GST; dsDNA, one strand shown. In a few lines: as §1

Test [18] addresses ETV6 (Homo sapiens, UniProt P41212 1-452). The following applies: protein: recombinant; tags: N-terminal GST; dsDNA, one strand shown. The method in brief: as §1

ETV5, sequence (P41161 whole entry): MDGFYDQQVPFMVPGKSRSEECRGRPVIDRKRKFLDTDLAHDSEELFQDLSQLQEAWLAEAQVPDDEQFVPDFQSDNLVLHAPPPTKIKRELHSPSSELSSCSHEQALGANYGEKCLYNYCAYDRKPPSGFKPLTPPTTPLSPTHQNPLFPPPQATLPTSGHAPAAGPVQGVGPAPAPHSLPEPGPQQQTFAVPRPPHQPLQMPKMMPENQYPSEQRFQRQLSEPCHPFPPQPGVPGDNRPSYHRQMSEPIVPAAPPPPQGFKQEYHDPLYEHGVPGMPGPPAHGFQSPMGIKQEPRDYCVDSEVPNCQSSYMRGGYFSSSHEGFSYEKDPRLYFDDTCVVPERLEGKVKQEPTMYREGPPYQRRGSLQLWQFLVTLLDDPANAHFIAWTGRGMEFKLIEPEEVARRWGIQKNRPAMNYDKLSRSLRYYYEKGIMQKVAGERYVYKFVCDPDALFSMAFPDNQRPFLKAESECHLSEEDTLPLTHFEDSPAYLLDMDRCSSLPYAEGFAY
ELF4, sequence (Q99607 whole entry): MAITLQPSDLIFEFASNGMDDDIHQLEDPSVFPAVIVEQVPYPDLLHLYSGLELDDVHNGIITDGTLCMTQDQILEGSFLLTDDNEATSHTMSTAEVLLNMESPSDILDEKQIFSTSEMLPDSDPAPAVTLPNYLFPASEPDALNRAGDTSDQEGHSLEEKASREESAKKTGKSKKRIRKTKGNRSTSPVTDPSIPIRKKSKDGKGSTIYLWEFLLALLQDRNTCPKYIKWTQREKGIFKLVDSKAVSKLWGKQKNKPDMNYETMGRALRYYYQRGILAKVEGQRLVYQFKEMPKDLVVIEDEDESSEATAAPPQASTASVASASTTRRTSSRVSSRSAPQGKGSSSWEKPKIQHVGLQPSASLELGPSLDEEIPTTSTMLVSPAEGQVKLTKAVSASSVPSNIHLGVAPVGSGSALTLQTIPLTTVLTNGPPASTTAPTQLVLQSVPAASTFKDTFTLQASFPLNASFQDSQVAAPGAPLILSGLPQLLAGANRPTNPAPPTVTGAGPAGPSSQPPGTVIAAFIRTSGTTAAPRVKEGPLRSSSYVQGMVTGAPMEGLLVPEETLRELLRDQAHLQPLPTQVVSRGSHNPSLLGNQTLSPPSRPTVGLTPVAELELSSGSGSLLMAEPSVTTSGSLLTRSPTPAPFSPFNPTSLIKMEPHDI
ETV1, sequence (P50549 whole entry): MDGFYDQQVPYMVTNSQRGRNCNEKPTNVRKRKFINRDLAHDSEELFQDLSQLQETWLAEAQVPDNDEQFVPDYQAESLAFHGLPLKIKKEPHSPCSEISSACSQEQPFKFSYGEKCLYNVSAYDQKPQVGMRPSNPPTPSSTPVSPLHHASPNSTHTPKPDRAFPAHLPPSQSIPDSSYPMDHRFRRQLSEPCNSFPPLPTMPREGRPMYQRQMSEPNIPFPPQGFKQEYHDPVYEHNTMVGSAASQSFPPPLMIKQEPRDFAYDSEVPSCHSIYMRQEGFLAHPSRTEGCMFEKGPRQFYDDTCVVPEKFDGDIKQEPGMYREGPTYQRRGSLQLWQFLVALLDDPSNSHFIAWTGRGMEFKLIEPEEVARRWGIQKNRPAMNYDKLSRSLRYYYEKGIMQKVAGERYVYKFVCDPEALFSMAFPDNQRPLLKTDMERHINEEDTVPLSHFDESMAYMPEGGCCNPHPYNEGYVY
CRX, sequence (O43186 whole entry): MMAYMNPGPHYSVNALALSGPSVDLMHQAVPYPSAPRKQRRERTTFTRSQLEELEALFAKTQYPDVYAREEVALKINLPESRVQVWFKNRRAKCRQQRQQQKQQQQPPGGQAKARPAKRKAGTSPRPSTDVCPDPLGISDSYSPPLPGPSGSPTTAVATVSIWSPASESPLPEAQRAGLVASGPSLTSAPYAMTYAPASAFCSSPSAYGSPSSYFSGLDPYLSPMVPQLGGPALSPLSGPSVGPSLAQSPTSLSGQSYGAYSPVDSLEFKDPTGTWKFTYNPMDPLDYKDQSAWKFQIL
ETV6, sequence (P41212 whole entry): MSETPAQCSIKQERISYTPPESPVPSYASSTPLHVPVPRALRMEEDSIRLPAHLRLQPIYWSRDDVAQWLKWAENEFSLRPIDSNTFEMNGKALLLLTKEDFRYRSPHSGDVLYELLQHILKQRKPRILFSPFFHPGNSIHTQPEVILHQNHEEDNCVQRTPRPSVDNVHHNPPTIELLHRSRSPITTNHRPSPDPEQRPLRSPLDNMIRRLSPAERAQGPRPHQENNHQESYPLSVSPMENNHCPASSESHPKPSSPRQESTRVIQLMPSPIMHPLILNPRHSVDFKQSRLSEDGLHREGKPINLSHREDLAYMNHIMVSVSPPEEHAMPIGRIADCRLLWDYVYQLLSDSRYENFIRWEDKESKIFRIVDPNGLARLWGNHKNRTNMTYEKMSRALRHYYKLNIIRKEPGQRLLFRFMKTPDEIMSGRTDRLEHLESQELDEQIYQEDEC
HSF1, sequence (Q00613 whole entry): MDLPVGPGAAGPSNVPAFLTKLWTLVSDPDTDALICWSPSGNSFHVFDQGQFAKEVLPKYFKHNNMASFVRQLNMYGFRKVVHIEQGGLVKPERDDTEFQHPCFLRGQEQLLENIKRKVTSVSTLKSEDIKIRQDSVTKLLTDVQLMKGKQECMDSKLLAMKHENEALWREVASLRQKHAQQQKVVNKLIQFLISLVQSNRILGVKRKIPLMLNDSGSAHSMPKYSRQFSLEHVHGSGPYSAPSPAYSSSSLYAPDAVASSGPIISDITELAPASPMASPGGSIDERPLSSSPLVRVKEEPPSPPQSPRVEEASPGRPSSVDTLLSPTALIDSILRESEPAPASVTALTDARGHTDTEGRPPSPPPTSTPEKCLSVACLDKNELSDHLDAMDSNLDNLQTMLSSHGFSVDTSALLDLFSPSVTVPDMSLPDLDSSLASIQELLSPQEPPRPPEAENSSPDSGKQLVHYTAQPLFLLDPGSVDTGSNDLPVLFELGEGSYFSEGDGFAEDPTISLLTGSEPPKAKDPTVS

On to AAATAC, for which the binding signal in test [1] was 1.41 fold enrichment (6-mer frequency, TF over GST control); in test [2], 1.43 fold enrichment (6-mer frequency, TF over GST control); in test [3], 1.36 fold enrichment (6-mer frequency, TF over GST control); in test [4] it was 1.3 fold enrichment (6-mer frequency, TF over GST control); in test [5], 1.36 fold enrichment (6-mer frequency, TF over GST control); in [6] it was 1.18 fold enrichment (6-mer frequency, TF over GST control). For the same sequence, the binding signal in [7] is 1.51 fold enrichment (6-mer frequency, TF over GST control); in [8] it was 1.37 fold enrichment (6-mer frequency, TF over GST control); in [9], 1.46 fold enrichment (6-mer frequency, TF over GST control); in test [10], 1.39 fold enrichment (6-mer frequency, TF over GST control); in [11], 1.48 fold enrichment (6-mer frequency, TF over GST control); in test [12], 1.35 fold enrichment (6-mer frequency, TF over GST control). In addition, the binding signal in [13] is 1.39 fold enrichment (6-mer frequency, TF over GST control); in test [14] it was 1.41 fold enrichment (6-mer frequency, TF over GST control); in [15], 1.5 fold enrichment (6-mer frequency, TF over GST control); in test [16], 1.52 fold enrichment (6-mer frequency, TF over GST control); in [17] it was 1.39 fold enrichment (6-mer frequency, TF over GST control); in test [18], 1.49 fold enrichment (6-mer frequency, TF over GST control).
